Reference: PubChem BioAssay (NCI)
The panel holds about 83,000 compounds, 20% with a hit somewhere; the sample as a whole holds those more often.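 Results are percent growth after 48 hours of single-concentration exposure. 100 means growth as in untreated cells, lower positive values show inhibition; negative values down to -100 show cell death.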 Calls of active or inactive are those of the source. The calls were made as follows: active = growth percent below 10; inactive = the rest.

Experiments:
Assay in all cases: NCI-60 one-dose screen, 48 h (100 = growth as untreated, 0 = no growth, -100 = all killed)
Details in all cases: 10 µM unless noted
NCI-H23 lung = test system: NCI-H23 lung
NCI-H226 lung = test system: NCI-H226 lung
NCI-H322M lung = test system: NCI-H322M lung
HOP-62 NSCLC = test system: HOP-62 NSCLC
NCI-H460 lung = test system: NCI-H460 lung
HOP-92 NSCLC = test system: HOP-92 NSCLC
NCI-H522 lung = test system: NCI-H522 lung
A549/ATCC NSCLC = test system: A549/ATCC NSCLC
786-0 renal = test system: 786-0 renal
COLO 205 colon = test system: COLO 205 colon

Measured: growth

Nc1ncc(-c2ccc3ncnc(N4CCc5ccc(Cl)cc54)c3c2)cn1
active: NCI-H226 lung 0.981% | NCI-H322M lung -15.4% | HOP-62 NSCLC -11.9% | NCI-H460 lung 4.03% | HOP-92 NSCLC -34.5% | NCI-H522 lung -15.7% | A549/ATCC NSCLC 0.08% | 786-0 renal -0.891% | COLO 205 colon -25.8%
inactive: NCI-H23 lung 12.4%

C=CCn1c(SCC(=O)Nc2ccc(C(=O)/C=C/c3ccc(Cl)cc3)cc2)nnc1-c1ccc(Cl)c(Cl)c1
inactive: NCI-H23 lung 85% | NCI-H226 lung 85.7% | NCI-H322M lung 83.4% | HOP-62 NSCLC 84.3% | NCI-H460 lung 90.2% | HOP-92 NSCLC 70.2% | NCI-H522 lung 66.5% | A549/ATCC NSCLC 67.4% | 786-0 renal 82.9% | COLO 205 colon 100%

O=C1/C(=C/c2ccc(-c3ccc(Cl)cc3)o2)SC(=S)N1CCc1ccc(O)cc1
inactive: NCI-H23 lung 81.3% | NCI-H226 lung 84.1% | NCI-H322M lung 70.3% | HOP-62 NSCLC 46.8% | HOP-92 NSCLC 55.3% | A549/ATCC NSCLC 17.6% | 786-0 renal 60.9% | COLO 205 colon 16.8%
active: NCI-H460 lung 9.88% | NCI-H522 lung -18.8%

O=C1/C(=C/c2cccc([N+](=O)[O-])c2)COc2ccc(O)c(O)c21
active: NCI-H23 lung -27.4% | HOP-62 NSCLC -31.3% | NCI-H460 lung 4.3% | HOP-92 NSCLC -43.1% | NCI-H522 lung -71.3% | A549/ATCC NSCLC 9.74% | 786-0 renal -87.9% | COLO 205 colon -18.2%
inactive: NCI-H226 lung 81.5% | NCI-H322M lung 28.7%

[2H]C([2H])([2H])Oc1ccc(/C=C/C(=O)/C=C(/C=C/c2ccc(OC([2H])([2H])[2H])c(OC([2H])([2H])[2H])c2OC([2H])([2H])[2H])OB(F)F)c(OC([2H])([2H])[2H])c1OC([2H])([2H])[2H]
inactive: NCI-H23 lung 59.5% | NCI-H226 lung 88.5% | NCI-H322M lung 97.7% | HOP-62 NSCLC 85.7% | NCI-H460 lung 91.7% | HOP-92 NSCLC 74.1% | NCI-H522 lung 45.9% | A549/ATCC NSCLC 84.2% | 786-0 renal 70.9% | COLO 205 colon 43.6%

CCOC(=O)c1c(C)c2c(n1Cc1ccccc1)CSc1cc(C#N)c(=O)[nH]c1-2
active: HOP-92 NSCLC -18.5% [100 µM]
inactive: NCI-H23 lung 72.6% [100 µM] | NCI-H226 lung 89.6% [100 µM] | NCI-H322M lung 78.6% [100 µM] | HOP-62 NSCLC 58.7% [100 µM] | NCI-H460 lung 67% [100 µM] | NCI-H522 lung 87% [100 µM] | A549/ATCC NSCLC 75.1% [100 µM] | 786-0 renal 19.8% [100 µM] | COLO 205 colon 60.4% [100 µM]

COc1ccc(C(=O)/C=C/Nc2cc(-c3ccccc3)nn2-c2ccccc2)cc1
inactive: NCI-H23 lung 90% | NCI-H226 lung 79.8% | NCI-H322M lung 93.2% | HOP-62 NSCLC 102% | NCI-H460 lung 98% | HOP-92 NSCLC 80.8% | NCI-H522 lung 82.7% | A549/ATCC NSCLC 91.4% | 786-0 renal 89% | COLO 205 colon 110%

O=C1C2C(c3cccs3)C=C(c3ccc(Cl)cc3)N2C(=S)N1c1ccccc1 (stereo not given)
inactive: NCI-H23 lung 94.2% | NCI-H226 lung 86.8% | NCI-H322M lung 102% | HOP-62 NSCLC 101% | NCI-H460 lung 108% | HOP-92 NSCLC 97.2% | NCI-H522 lung 98.6% | A549/ATCC NSCLC 101% | 786-0 renal 102% | COLO 205 colon 119%

CNC(=O)c1cc(Oc2ccc3nc(NC(=O)c4cc(C(F)(F)F)cc(C(F)(F)F)c4)sc3c2)ccn1
inactive: NCI-H23 lung 20.2% | NCI-H226 lung 23.3% | NCI-H322M lung 15.1% | HOP-62 NSCLC 16.3% | NCI-H460 lung 15.7% | A549/ATCC NSCLC 17.8% | COLO 205 colon 19.1%
active: HOP-92 NSCLC -32.5% | NCI-H522 lung -9.54% | 786-0 renal 9.65%

N#C/C(=C\c1cccc2cnccc12)N1N=NC2C=CC=CC21 (stereo not given)
active: HOP-92 NSCLC -14.6%
inactive: NCI-H23 lung 48.5% | NCI-H226 lung 68.7% | NCI-H322M lung 67.2% | HOP-62 NSCLC 79.9% | NCI-H460 lung 40.8% | NCI-H522 lung 14.1% | A549/ATCC NSCLC 64.2% | 786-0 renal 53.1% | COLO 205 colon 47.4%

COC(=O)[C@H]1Cc2c([nH]c3ccccc23)[C@H](c2ccc3c(c2)OCO3)N1
inactive: NCI-H23 lung 99.7% | NCI-H226 lung 98.5% | NCI-H322M lung 98.9% | HOP-62 NSCLC 107% | NCI-H460 lung 106% | HOP-92 NSCLC 84.9% | NCI-H522 lung 83.2% | A549/ATCC NSCLC 105% | 786-0 renal 98.5% | COLO 205 colon 118%

C#Cc1cccc(Nc2ncnc3ccc(-c4cnc(Cl)c(NS(C)(=O)=O)c4)cc23)c1
active: NCI-H23 lung -5.52% | NCI-H226 lung 2.26% | NCI-H322M lung -42.3% | HOP-62 NSCLC 3.57% | NCI-H460 lung 6.42% | HOP-92 NSCLC -17.1% | NCI-H522 lung -22.8% | A549/ATCC NSCLC -28.5% | 786-0 renal -14.6% | COLO 205 colon -69.2%

CCN1CCN(C(=O)[C@]23CC[C@@H](C)[C@H](C)[C@@H]2C2=CC[C@@H]4[C@@]5(C)C/C(=C/c6ccncc6)C(=O)C(C)(C)[C@@H]5CC[C@@]4(C)[C@]2(C)CC3)CC1
inactive: NCI-H23 lung 20.8% | NCI-H226 lung 24.7% | NCI-H322M lung 53.2% | HOP-62 NSCLC 33.2% | HOP-92 NSCLC 45.2% | NCI-H522 lung 23.4% | A549/ATCC NSCLC 25.5% | 786-0 renal 19.6%
active: NCI-H460 lung -6.85% | COLO 205 colon -15.6%

COC(=O)CNC(=O)c1ccc(NC(=O)c2[nH]c(C)c(Cl)c2Cl)c(O[C@H]2CCNC2)c1
inactive: NCI-H23 lung 98.7% | NCI-H226 lung 104% | NCI-H322M lung 109% | HOP-62 NSCLC 95.6% | NCI-H460 lung 108% | HOP-92 NSCLC 99% | NCI-H522 lung 97.7% | A549/ATCC NSCLC 105% | 786-0 renal 102% | COLO 205 colon 110%

O=C(Nc1ccccc1C(F)(F)F)C1=NCCCCN1
inactive: NCI-H23 lung 98.5% | NCI-H226 lung 96.1% | NCI-H322M lung 95.1% | HOP-62 NSCLC 100% | NCI-H460 lung 105% | HOP-92 NSCLC 97.9% | NCI-H522 lung 86.8% | A549/ATCC NSCLC 102% | 786-0 renal 98.8% | COLO 205 colon 110%

N#Cc1c(-c2ccc(F)cc2)cc(-c2cccc(Cl)c2)[nH]c1=O
inactive: NCI-H23 lung 62.8% | NCI-H226 lung 54.1% | NCI-H322M lung 75.2% | HOP-62 NSCLC 28% | NCI-H460 lung 86.8% | HOP-92 NSCLC 29.7% | NCI-H522 lung 57.9% | A549/ATCC NSCLC 46.3% | 786-0 renal 42.1% | COLO 205 colon 116%

NC(=O)[C@@H]1Cc2ccccc2CN1C(=O)c1ccc2c(c1)Cc1ccccc1-2
inactive: NCI-H23 lung 89.4% | NCI-H226 lung 83.2% | NCI-H322M lung 103% | HOP-62 NSCLC 108% | NCI-H460 lung 91.5% | HOP-92 NSCLC 92.9% | NCI-H522 lung 66.9% | A549/ATCC NSCLC 64.9% | 786-0 renal 97.8% | COLO 205 colon 105%

COc1cc(C)cc(-c2c(-c3cc(N4CC(O)C4)nc(-c4cccnc4)n3)cnn2C)c1
inactive: NCI-H23 lung 77.9% | NCI-H226 lung 91.5% | NCI-H322M lung 101% | HOP-62 NSCLC 111% | NCI-H460 lung 90.8% | HOP-92 NSCLC 74.7% | NCI-H522 lung 86.5% | A549/ATCC NSCLC 84.9% | 786-0 renal 81.6% | COLO 205 colon 104%

CCOC(=O)/C(=C/c1ccc([N+](=O)[O-])cc1)C(=O)c1ccccc1
inactive: NCI-H23 lung 48% | NCI-H226 lung 21.3% | NCI-H322M lung 73.5% | HOP-62 NSCLC 76.5% | NCI-H460 lung 55.2% | HOP-92 NSCLC 32.4% | A549/ATCC NSCLC 71.5% | 786-0 renal 17.2%
active: NCI-H522 lung -24.7% | COLO 205 colon 4.21%

C=C1CC[C@@H]2[C@](C)(COC(C)=O)[C@H](OC(C)=O)CC[C@@]2(C)[C@@H]1CC(Nc1ccc(S(=O)(=O)Nc2nccc(C)n2)cc1)C1=CCOC1=O (stereo not given in full)
inactive: NCI-H23 lung 48.4% | NCI-H322M lung 64.8% | HOP-62 NSCLC 156% | NCI-H460 lung 46.9% | HOP-92 NSCLC 71.6% | A549/ATCC NSCLC 63.4% | 786-0 renal 32.5%
active: NCI-H226 lung -12.1% | NCI-H522 lung -50.6% | COLO 205 colon 9.64%

Nc1nc(=O)n([C@H]2CC=C(CO)O2)cc1F
inactive: NCI-H23 lung 98.5% | NCI-H226 lung 99.6% | NCI-H322M lung 95.9% | HOP-62 NSCLC 99.1% | NCI-H460 lung 98.4% | HOP-92 NSCLC 101% | NCI-H522 lung 80.7% | A549/ATCC NSCLC 89.7% | 786-0 renal 102% | COLO 205 colon 107%

COC(CCP(=O)(c1ccccc1)c1ccccc1)(C(=O)c1ccccc1)c1ccccc1 (stereo not given)
inactive: NCI-H23 lung 77.3% | NCI-H226 lung 85.7% | NCI-H322M lung 72.8% | HOP-62 NSCLC 88% | NCI-H460 lung 50% | NCI-H522 lung 28.9% | A549/ATCC NSCLC 48.1% | 786-0 renal 89.4% | COLO 205 colon 62.4%
active: HOP-92 NSCLC -8.84%

Cn1ccnc1C(=O)/C=C/c1ccc(CC(=O)Nc2cc(F)c(F)c(F)c2)cc1
active: NCI-H23 lung 8.11% | NCI-H460 lung 5.19% | 786-0 renal 6.02%
inactive: NCI-H226 lung 58.1% | NCI-H322M lung 21.1% | HOP-62 NSCLC 11.8% | HOP-92 NSCLC 69.4% | NCI-H522 lung 12.3% | A549/ATCC NSCLC 28.6% | COLO 205 colon 24%

COc1cc2cc(Oc3ccc(NC(=O)Nc4ccc(F)c(C(F)(F)F)c4)cc3)c(C)nc2cc1OCCN1CCCCC1
active: NCI-H460 lung -69.2% | NCI-H522 lung -66.6% | A549/ATCC NSCLC -45.9% | COLO 205 colon -64%
inactive: NCI-H23 lung 34.2% | NCI-H226 lung 81.1% | NCI-H322M lung 69.5% | HOP-62 NSCLC 95.4% | HOP-92 NSCLC 33.5% | 786-0 renal 61.9%

NCCNc1ccc([N+](=O)[O-])cc1
inactive: NCI-H23 lung 112% | NCI-H226 lung 99.5% | NCI-H322M lung 112% | HOP-62 NSCLC 104% | NCI-H460 lung 111% | HOP-92 NSCLC 98.9% | NCI-H522 lung 94.9% | A549/ATCC NSCLC 108% | 786-0 renal 99.5% | COLO 205 colon 120%
